We go through seven molecules from PubChem BioAssay (NCATS).

In experiment [1] the target is Lysosomal acid glucosylceramidase (Homo sapiens) (UniProt P04062). Kind of experiment: Glucocerebrosidase-p2 (AID 348; in the data active = potency below about 10 µM; note: potency is the fitted concentration of half-maximal effect). The conditions noted are these: purified GBA, blue fluorogenic substrate, 40 min. An outline of the steps: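 Normal human glucocerebrosidase (0.2 nM) with blue fluorogenic substrate (80 uM final) in citrate/phosphate pH 5.9 with 10mM sodium taurocholate, 0.01% tween-20; 40 min RT, NaOH/glycine stop; fluorescence Ex 365/Em 440; AC50 from a titration from 0.6 nM upwards.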

Experiment [2] is described as follows: AP1 Signaling Pathway (AID 357; active = well fitted curve in either direction with a large enough effect, not every such curve was filed as active;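 note: ME-180 reporter cells stimulated with EGF at its EC50 level; % is set by controls: 0 for no effect and ±100 for the full control effect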). To be noted: ME-180 AP-1-bla reporter, EGF-induced, beta-lactamase ratio, 5 h; at 7.69 µM (top of the series) unless noted. The method, boiled down:
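First, ME-180 AP-1-bla cells were cultured overnight at 37 °C in low-serum Opti-MEM. Next, titrated compounds with EC50 EGF were incubated 5 hours. Finally, CCF4 was added for 2.5 hours and the 460/530 nm ratio recorded.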

In experiment [3] the target is Cytochrome P450 1A2 (Homo sapiens) (UniProt P05177). As to the kind of experiment: p450-cyp1a2 (AID 410; calls by dose curve; note: potency is the fitted concentration of half-maximal effect). To be noted: recombinant CYP1A2, luciferin-ME demethylation, luminescence; series mostly up to 57 µM. An outline of the steps:
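Read-out is luminescence from luciferin produced by CYP1A2 demethylation of Luciferin-ME (100uM, at Km). Detection reagent stopped the 60 min NADPH-dependent reaction; signals were normalized to 57 uM furafylline.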

Experiment [4] can be described thus: NFAT Signaling Pathway (AID 444; active = well fitted curve in either direction with a large enough effect, not every such curve was filed as active;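 note: carbachol stimulus at about its EC50 of 1 µM final; % is set by controls: 0 for no effect and ±100 for the full control effect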). To be noted: Jurkat NFAT-bla M1, carbachol, beta-lactamase ratio, 5 h; at 7.69 µM (top of the series) unless noted. An outline of the steps: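 Jurkat cells carrying an NFAT-driven β-lactamase reporter and co-transfected muscarinic M1 receptor were treated with compound plus carbachol (1 uM final, an EC50 level) for 5 h at 37 °C. CCF4 loading followed for 1 h at RT; 460/530 nm ratio gave %activity.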

The nature of experiment [5]: Stat Signaling Pathway (AID 446; active = well fitted curve in either direction with a large enough effect, not every such curve was filed as active;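 note: ME-180 cervical cancer cells given 40 pM IL-6 alongside compound; SIE-controlled beta-lactamase reporter measured as 460/530 nm FRET emission ratio; % is set by controls: 0 for no effect and ±100 for the full control effect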). The conditions noted are these: ME-180 (cervical carcinoma) SIE beta-lactamase reporter, IL-6 stimulated, 5 h; at 7.69 µM (top of the series) unless noted. The method, boiled down: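 Compound effects on IL-6-induced STAT reporter activity were measured in ME-180 cells. After overnight culture, cells were co-treated with 40 pM IL-6 for 5 hrs before beta-lactamase substrate loading at room temperature.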

Experiment [6] addresses Glucocorticoid receptor (Homo sapiens) (UniProt P04150). As to the kind of experiment: GR-GFP Redistribution (AID 450;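 active = compounds whose dose series gives a full or clear partial fitted curve of increased nuclear translocation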; note: potency is the fitted concentration of half-maximal effect). The conditions noted are these: U2OS GR-GFP nuclear translocation, laser cytometry, 2 h.
The target is the same in experiment [7]. As to the kind of experiment: GR-EFC Redistribution (AID 451; calls by dose curve; note: potency is the fitted concentration of half-maximal effect). The conditions noted are these: CHO-K1 GR-EFC translocation, beta-gal luminescence, 2 h. The method, boiled down: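 CHO-K1 cells stably expressing nuclear-localized β-gal enzyme acceptor and GR fused C-terminally to the enzyme donor fragment; ligand-driven nuclear translocation restores β-gal by complementation. Compounds titrated up to 46 uM final, 2 h at 37 °C; luminescence read.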

Experiment [8] addresses Mitogen-activated protein kinase 10 (Mus musculus) (UniProt Q61831). Kind of experiment: JNK3 AlphaScreen Assay (AID 530; active = well fitted curve in either direction with a large enough effect, not every such curve was filed as active;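 note: kinase came from lysate of stimulated human HepG2 cells; signal reports phosphorylation of biotinylated GST-cJun 1-79 at Ser73 with 10 µM ATP; % is set by controls: 0 for no effect and ±100 for the full control effect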). To be noted: JNK3 lysate, c-Jun phosphorylation; series mostly up to 57.1 µM. The method, boiled down:
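Biotinylated GST-cJun(1-79) served as substrate for JNK3 in HepG2 lysates stimulated with IL-1beta and TNF-alpha. ATP was 10 uM final, pH 7.6. Ser73 phosphorylation was quantified by AlphaScreen (680 nm excitation).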
(In general: In Alpha technology, singlet oxygen from a donor bead excites a nearby acceptor bead.)

For experiment [9], the target named is 3',5'-cyclic-AMP phosphodiesterase 4B (Homo sapiens) (UniProt Q07343). As to the kind of experiment: qHTS Assay for Inhibitors of PDE-IV (AID 607; active = well fitted activation curve with a large enough effect in the main read-out, with a control signal flat, not every such curve was filed as active; note: % of control where 0% means no effect). The conditions noted are these: HEK293 ACTOne CNG channel cells, membrane potential fluorescence; series mostly up to 22.9 µM. The method, boiled down:
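ACTOne HEK293 cells carry a modified cAMP-gated CNG channel and express endogenous PDE4; plated 1000 cells/well, compounds up to 22.9 uM final. Membrane-potential dye fluorescence (ex 535/em 590) was read; parental cells received 10 uM forskolin + 100 uM RO 20-1724.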
(In general: qHTS replaces the single test concentration by a dilution series.)

The target in experiment [10] is Cytochrome P450 3A4 (Homo sapiens) (UniProt P08684). As to the kind of experiment: qHTS Assay for Inhibitors and Substrates of Cytochrome P450 3A4 (AID 884). Note: potency is the fitted concentration of half-maximal effect; nearly all actives have a fitted effect of over 50% in size. The conditions noted are these: recombinant CYP3A4, Luciferin-PPXE luminescence; series mostly up to 57.1 µM. The method, boiled down: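 Luminescent readout of luciferin produced by CYP3A4 (20 nM) dealkylation of Luciferin-PPXE, 25 uM (its KM). NADPH-driven reaction ran 60 min at RT after 10 min compound preincubation; data scaled to 57 uM ketoconazole as 100% inhibition.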

Experiment [11] deals with Dual specificity protein kinase CLK4 (Homo sapiens) (UniProt Q9HAZ1). Kind of experiment: qHTS Assay for Inhibitors of CDC-like Kinase 4 (Kinase-Glo Assay) (AID 1770). Note: nearly all actives have a fitted effect of over 65% in size. Note: potency is the fitted concentration of half-maximal effect. The conditions noted are these: recombinant Clk4, Kinase-Glo ATP depletion luminescence; series mostly up to 66.7 µM. An outline of the steps:
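Inhibition was judged from remaining ATP, measured by Ultra-Glo luciferase bioluminescence after Clk4 (25 nM) had acted on RS peptide at 1 uM ATP for 4.5 hours, room temperature.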

For experiment [12] the target is unchanged. Kind of experiment: qHTS Assay for Inhibitors of CDC-like Kinase 4 (ADP-Glo Assay) (AID 1771). Note: nearly all actives have a fitted effect of over 70% in size. Note: potency is the fitted concentration of half-maximal effect. The conditions noted are these: recombinant CLK4, ADP-Glo luminescence; series mostly up to 80 µM. The method, boiled down:
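In this ADP-Glo format, 1 uM ATP and 100 uM RS peptide served as substrates for 25 nM Clk4 in Mg2+/EGTA/DTT/Triton buffer; reactions ran 1 hr at room temperature before luminescent ADP quantification.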

For experiment [13], the target named is Ubiquitin carboxyl-terminal hydrolase 1 (Homo sapiens) (UniProt O94782). Kind of experiment: Inhibitors of USP1/UAF1: Pilot qHTS (AID 504865).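 Note: rhodamine fluorescence freed from ubiquitin-rhodamine substrate followed over time; top concentration of the series differs between compounds; % is set by controls: 0 for no effect and ±100 for the full control effect; nearly all actives have a fitted effect of over 35% in size.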 To be noted: purified USP1/UAF1, Ub-rhodamine cleavage fluorescence; series mostly up to 54.9 µM. An outline of the steps:
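Kinetic fluorescence assay: 1nM USP1/UAF1, 15 min compound preincubation, then 150nM Ub-Rho; 480/540 nm.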

The nature of experiment [14]: Primary qHTS for small molecule stabilizers of the endoplasmic reticulum resident proteome: Secreted ER Calcium Modulated Protein (SERCaMP) assay (AID 1508630). Note: % is set by controls: 0 for no effect and ±100 for the full control effect. To be noted: SH-SY5Y GLuc-SERCaMP (Gaussia luciferase released on ER calcium loss) secretion, thapsigargin, luminescence; series mostly up to 38.4 µM. The method, boiled down: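 The SH-SY5Y reporter protocol was run at 3 concentrations up to 38.3 uM (primary) or 11 concentrations (follow-up): 16 h compound, 100 nM thapsigargin for 4 h, then extracellular luciferase luminescence.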

The target in experiment [15] is Cytochrome P450 3A4 (Homo sapiens) (UniProt P08684). As to the kind of experiment: qHTS Assay for Activators of Cytochrome P450 3A4 (AID 885). Note: nearly all actives have a fitted effect of over 65% in size. The conditions noted are these: recombinant CYP3A4, Luciferin-PPXE luminescence, 60 min; series mostly up to 57.1 µM. An outline of the steps:
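CYP3A4 activity: Luciferin-PPXE O-dealkylation, 25uM substrate, 200mM KPO4, RT throughout. Read-out is luciferase luminescence; higher values reflect activation.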

Experiment [16] has as its target Cytochrome P450 2C19 (Homo sapiens) (UniProt P33261). As to the kind of experiment: qHTS Assay for Inhibitors and Substrates of Cytochrome P450 2C19 (AID 899). Note: potency is the fitted concentration of half-maximal effect; nearly all actives have a fitted effect of over 60% in size. The conditions noted are these: recombinant CYP2C19, luciferin-H EGE luminescence; series mostly up to 57.1 µM. The method, boiled down: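 Human CYP2C19 (5nM) with Luciferin-H EGE at 10uM (its KM) in 50mM KPO4 was preincubated with compound for 10 min at 37C. NADPH regeneration started a 60 min 37C reaction. Luciferin was read by luminescence, normalized to 57uM ketoconazole.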

For experiment [17], the target named is Dual specificity protein kinase CLK4 (Homo sapiens) (UniProt Q9HAZ1). Kind of experiment: qHTS Assay for Inhibitors of CDC-like Kinase 4 (ADP-FP Assay) (AID 1795). Note: nearly all actives have a fitted effect of over 60% in size. Note: potency is the fitted concentration of half-maximal effect. The conditions noted are these: Transcreener ADP fluorescence polarization; series mostly up to 50 µM. The method, boiled down: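 Inhibition of ADP formation by 6.25 nM Clk4 is measured using 1 uM ATP and 100 uM RS repeat peptide over one hour. Produced ADP displaces a fluorescent tracer from antibody, lowering polarization.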

A number with no mark means an inactive call. Inconclusive results are not listed. Activity calls are given as the source filed them. Unless noted, calls come from the whole dose curve; as a rule, active = well fitted curve in the direction sought with a large enough effect; inconclusive = small, poorly fitted or top-dose-only effect, or another doubt; inactive = no such curve, though single readings can be large; an effect the other way counts as inactive or inconclusive.

Chain of Lysosomal acid glucosylceramidase (Homo sapiens) (P04062 whole entry, looked up): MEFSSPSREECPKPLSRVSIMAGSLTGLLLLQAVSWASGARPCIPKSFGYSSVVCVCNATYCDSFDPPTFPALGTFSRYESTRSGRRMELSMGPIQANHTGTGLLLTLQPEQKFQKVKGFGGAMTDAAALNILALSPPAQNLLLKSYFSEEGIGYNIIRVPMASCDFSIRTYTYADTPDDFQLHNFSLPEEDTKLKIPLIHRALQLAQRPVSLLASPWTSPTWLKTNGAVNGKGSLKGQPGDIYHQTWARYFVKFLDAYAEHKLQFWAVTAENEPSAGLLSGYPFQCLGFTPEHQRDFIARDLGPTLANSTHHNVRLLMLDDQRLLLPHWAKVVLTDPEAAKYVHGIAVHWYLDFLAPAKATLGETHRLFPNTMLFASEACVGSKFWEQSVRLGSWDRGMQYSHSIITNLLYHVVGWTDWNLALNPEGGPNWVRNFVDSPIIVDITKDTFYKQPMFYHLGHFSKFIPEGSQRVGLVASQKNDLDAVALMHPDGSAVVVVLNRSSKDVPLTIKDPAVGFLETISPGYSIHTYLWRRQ
Chain of Cytochrome P450 3A4 (Homo sapiens) (P08684 whole entry, looked up): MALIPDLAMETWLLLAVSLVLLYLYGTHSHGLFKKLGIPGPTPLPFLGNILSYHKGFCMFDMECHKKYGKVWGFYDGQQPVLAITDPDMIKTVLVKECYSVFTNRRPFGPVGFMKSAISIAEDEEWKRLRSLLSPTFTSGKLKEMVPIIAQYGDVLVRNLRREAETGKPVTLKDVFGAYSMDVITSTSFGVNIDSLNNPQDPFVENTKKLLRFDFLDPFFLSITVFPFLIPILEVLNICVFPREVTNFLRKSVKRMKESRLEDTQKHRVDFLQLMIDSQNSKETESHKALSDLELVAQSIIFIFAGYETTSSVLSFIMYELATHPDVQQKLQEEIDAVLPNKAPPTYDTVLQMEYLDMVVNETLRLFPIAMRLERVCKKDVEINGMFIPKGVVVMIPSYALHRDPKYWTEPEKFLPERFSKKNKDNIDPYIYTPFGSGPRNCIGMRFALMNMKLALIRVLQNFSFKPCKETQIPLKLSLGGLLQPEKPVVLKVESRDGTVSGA
Chain of Ubiquitin carboxyl-terminal hydrolase 1 (Homo sapiens) (O94782 whole entry, looked up): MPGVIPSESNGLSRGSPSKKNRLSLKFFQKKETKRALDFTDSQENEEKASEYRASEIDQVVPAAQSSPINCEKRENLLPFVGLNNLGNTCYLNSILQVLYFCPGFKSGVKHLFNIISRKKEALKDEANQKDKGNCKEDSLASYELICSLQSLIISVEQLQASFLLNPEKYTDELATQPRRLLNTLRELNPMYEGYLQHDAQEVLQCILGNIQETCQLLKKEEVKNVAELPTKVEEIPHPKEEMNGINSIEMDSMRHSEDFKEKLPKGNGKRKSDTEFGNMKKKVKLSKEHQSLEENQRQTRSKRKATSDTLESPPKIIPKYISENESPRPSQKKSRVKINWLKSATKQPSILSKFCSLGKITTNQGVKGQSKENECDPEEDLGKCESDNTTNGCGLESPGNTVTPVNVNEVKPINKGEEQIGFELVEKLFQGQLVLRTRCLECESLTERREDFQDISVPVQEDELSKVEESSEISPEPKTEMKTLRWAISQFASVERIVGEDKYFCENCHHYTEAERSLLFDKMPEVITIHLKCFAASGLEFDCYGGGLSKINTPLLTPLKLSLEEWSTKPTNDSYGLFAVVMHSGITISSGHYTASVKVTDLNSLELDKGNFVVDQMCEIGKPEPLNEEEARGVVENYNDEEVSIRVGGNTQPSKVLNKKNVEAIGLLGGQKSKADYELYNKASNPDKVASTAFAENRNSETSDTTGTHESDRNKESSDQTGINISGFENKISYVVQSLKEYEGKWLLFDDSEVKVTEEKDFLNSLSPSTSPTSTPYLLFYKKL
Chain of Glucocorticoid receptor (Homo sapiens) (P04150 whole entry, looked up, the tested form may be a part): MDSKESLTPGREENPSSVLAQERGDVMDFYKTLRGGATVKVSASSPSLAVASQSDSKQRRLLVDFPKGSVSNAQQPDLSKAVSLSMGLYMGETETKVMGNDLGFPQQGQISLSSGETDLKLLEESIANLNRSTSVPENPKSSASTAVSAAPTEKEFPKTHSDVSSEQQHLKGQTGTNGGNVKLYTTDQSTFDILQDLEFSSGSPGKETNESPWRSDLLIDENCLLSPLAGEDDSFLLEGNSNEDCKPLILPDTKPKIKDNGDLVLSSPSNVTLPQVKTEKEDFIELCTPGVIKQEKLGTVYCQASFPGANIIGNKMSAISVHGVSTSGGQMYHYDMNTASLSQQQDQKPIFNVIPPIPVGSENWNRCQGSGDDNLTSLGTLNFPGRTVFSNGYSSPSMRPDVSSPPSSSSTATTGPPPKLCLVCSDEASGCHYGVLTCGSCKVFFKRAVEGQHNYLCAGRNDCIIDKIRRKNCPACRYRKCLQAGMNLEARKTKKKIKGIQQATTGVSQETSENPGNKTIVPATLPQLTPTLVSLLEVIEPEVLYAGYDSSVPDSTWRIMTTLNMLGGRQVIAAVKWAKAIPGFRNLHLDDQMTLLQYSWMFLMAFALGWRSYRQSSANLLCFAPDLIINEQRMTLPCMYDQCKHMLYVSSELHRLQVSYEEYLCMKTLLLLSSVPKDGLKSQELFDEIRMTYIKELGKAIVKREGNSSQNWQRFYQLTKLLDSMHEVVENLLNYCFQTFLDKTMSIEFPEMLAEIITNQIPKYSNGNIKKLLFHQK
Chain of Dual specificity protein kinase CLK4 (Homo sapiens) (Q9HAZ1 whole entry, looked up): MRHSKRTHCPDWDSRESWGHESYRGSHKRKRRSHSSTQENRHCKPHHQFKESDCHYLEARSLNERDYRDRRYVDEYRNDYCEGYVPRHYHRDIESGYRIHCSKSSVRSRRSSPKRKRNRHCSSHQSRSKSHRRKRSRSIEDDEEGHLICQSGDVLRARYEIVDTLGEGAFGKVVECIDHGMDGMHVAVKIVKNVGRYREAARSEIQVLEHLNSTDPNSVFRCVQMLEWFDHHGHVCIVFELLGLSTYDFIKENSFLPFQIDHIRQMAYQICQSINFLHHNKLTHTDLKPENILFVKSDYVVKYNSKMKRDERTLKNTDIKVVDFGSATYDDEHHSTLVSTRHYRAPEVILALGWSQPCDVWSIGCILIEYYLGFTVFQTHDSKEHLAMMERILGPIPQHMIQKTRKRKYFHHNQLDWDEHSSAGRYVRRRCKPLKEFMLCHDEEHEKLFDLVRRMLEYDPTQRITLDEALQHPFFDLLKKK
Chain of 3',5'-cyclic-AMP phosphodiesterase 4B (Homo sapiens) (Q07343 whole entry, looked up): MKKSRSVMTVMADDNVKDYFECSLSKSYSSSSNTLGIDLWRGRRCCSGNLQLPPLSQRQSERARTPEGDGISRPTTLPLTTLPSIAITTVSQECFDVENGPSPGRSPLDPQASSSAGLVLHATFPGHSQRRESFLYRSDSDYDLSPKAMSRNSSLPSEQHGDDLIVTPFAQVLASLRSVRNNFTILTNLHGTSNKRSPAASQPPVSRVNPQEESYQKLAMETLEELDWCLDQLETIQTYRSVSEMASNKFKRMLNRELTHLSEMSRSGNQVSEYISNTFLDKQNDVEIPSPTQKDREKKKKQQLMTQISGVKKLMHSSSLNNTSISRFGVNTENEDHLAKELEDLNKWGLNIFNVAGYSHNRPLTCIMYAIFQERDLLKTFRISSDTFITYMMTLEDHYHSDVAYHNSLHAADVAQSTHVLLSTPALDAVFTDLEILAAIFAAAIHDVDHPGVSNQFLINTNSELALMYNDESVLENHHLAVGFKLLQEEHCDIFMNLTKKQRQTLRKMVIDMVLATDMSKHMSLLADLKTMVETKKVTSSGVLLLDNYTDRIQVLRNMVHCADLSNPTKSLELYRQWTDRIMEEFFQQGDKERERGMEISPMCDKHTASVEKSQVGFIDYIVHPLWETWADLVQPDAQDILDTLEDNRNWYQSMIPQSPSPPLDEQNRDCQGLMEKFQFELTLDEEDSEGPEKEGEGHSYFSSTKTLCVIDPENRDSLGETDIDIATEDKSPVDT
Chain of Cytochrome P450 1A2 (Homo sapiens) (P05177 whole entry, looked up): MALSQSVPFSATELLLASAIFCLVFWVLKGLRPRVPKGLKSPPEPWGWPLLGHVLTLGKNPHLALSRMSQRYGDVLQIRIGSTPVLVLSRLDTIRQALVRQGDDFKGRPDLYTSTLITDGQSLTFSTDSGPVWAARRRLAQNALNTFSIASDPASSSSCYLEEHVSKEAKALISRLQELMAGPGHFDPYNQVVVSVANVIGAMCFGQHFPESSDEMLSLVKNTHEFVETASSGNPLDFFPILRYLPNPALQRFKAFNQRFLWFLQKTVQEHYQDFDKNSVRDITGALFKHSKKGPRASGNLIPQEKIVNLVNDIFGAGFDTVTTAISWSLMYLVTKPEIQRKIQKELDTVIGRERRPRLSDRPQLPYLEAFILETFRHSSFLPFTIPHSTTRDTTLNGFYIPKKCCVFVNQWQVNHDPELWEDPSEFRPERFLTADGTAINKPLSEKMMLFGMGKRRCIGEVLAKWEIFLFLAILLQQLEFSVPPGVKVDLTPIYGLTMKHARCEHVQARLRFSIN
Chain of Cytochrome P450 2C19 (Homo sapiens) (P33261 whole entry, looked up): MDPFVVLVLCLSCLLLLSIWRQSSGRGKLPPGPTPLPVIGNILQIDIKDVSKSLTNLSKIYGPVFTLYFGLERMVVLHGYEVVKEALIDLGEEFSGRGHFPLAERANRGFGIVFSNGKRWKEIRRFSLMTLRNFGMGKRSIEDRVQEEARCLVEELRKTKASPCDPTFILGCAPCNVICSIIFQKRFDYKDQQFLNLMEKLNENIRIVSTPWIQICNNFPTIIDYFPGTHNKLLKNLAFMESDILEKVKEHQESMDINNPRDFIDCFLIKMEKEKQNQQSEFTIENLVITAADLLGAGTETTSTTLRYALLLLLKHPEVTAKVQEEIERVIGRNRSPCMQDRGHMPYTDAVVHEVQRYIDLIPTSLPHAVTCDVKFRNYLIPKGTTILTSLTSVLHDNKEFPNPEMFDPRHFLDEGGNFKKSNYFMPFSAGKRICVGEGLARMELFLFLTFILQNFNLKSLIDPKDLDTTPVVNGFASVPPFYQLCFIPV

In the case of `COc1ccccc1-c1cc(-n2ccnc2)ncn1`, the Potency in experiment [1] was > 11.4 µM; in experiment [3] it was 0.316 µM (active); in [6] it was > 46 µM; in [7] it was > 46 µM; in [10], 0.316 µM (active); in [11], 6.31 µM (active). Besides, the Potency in [12] was 6.31 µM (active). For the same molecule, the figures for the activity change, negative = inhibition in experiment [2] and in experiment [4] were 8.26% and 7.77%, respectively. Further, the activity, negative = inhibition in [5] is 10.2%. The Potency result in experiment [8], in [9] and in experiment [13] was “inactive” throughout. The result in experiment [14] was inactive.

For the molecule `COc1cccc(-c2cc(NCc3ccccc3OC)ncn2)c1`, the Potency in experiment [1] is > 11.4 µM; in [3], 1.26 µM (active); in experiment [6], > 46 µM; in experiment [7], > 46 µM; in [16], 7.94 µM (active); in experiment [11], 15.8 µM (active). Also, the Potency in experiment [12] is 28.2 µM (active). The activity change, negative = inhibition in [2] was -14.5%; in experiment [4], 6.41%. In addition, the activity, negative = inhibition in experiment [5] is -1.37%. Moreover, the Potency entry in experiment [8], in experiment [9], in [15] and in experiment [13] was “inactive” in each case. The outcome in experiment [14] was inactive.

For `COc1cccc(Cn2c(=O)c(-c3cccc(C#N)c3)nc3cnc(N4CCOCC4)nc32)c1`, the activity change, negative = inhibition in experiment [2] was 0.3%; in experiment [4], 0.194%. For the same molecule, the activity, negative = inhibition in experiment [5] was 18.9%. For the same molecule, the Potency in experiment [6] is > 9.22 µM; in experiment [7], > 46 µM. For the same molecule, the Potency result in experiment [8], in experiment [9], in experiment [11], in experiment [12], in experiment [17] and in experiment [13] was “inactive” throughout. Moreover, the outcome in experiment [14] was inactive.

Regarding `COCCn1c(=O)c(-c2cccc(C#N)c2)nc2cnc(N3CCOCC3)nc21`, the Potency is > 11.4 µM in [1], 10 µM (active) in [3], > 9.22 µM in [6] and > 46 µM in [7]. Also, the activity change, negative = inhibition in [2] was -16.2%; in [4] it was -8.26%. Moreover, the activity, negative = inhibition in experiment [5] was 3.4%. Moreover, the Potency result in experiment [8], in experiment [9], in experiment [11], in [12] and in [13] was “inactive” throughout. Further, the result in experiment [14] was inactive.

Consider `COc1ccc2[nH]cc(CCNc3cc(-c4ccc5c(c4)OCO5)ncn3)c2c1`, for which the activity change, negative = inhibition in experiment [4] was 19.3%. Moreover, the Potency in experiment [6] was > 46 µM; in experiment [7] it was > 46 µM; in [11], 3.98 µM (active); in experiment [12], 3.16 µM (active); in experiment [17] it was 2.51 µM (active). For the same molecule, in experiment [13], the Potency result is “inactive”. Also, the result in [14] was inactive.

Turning to `COc1ccc(CNc2ncnc3ccc(-c4ccc5c(c4)OCO5)cc23)c(OC)c1`, the activity change, negative = inhibition in experiment [2] was -16.9%. Also, in [5], the activity, negative = inhibition is -5.8%. Further, the Potency in experiment [6] was > 46 µM; in experiment [7], > 46 µM; in experiment [11], 1.41 µM (active); in [12], 1.41 µM (active); in [17], 0.398 µM (active). The Potency result in [8] and in experiment [13] was “inactive” throughout. In experiment [14], the result was inactive.

On to `CC(=O)NCCNc1ncnc2ccc(-c3ccccc3C#N)cc12`, for which the Potency in [1] was > 11.4 µM; in experiment [3] it was 3.98 µM (active); in [6], > 46 µM; in experiment [7], > 46 µM; in experiment [11] it was 14.1 µM (active); in experiment [12], 14.1 µM (active). Further, the activity change, negative = inhibition in experiment [2] was -5.09%. In addition, the activity, negative = inhibition in [5] is 6.69%. Further, the Potency result in [8], in [9], in experiment [15] and in experiment [13] was “inactive” in each case. Besides, the result in experiment [14] was inactive.
